The sample as a whole holds a higher share of hits than the screen did.
miR122 inh = raises miR-122 sensor activity in Huh7 cells. Huh7 psiCHECK-miR122 Renilla luciferase sensor, 48 h. activation, % at 12.5 µM. 340,000 compounds, 0.14% hits. AID 623901;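 active = mean activation of 30% or more, with every replicate also reaching 30%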;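 also: 0% = median of neutral control wells and 100% = median of positive control wells; higher luciferase signal means stronger suppression of miR-122 activity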
* = called active by the depositor.

SMILES | miR122 inh
COc1ccc(-c2cnc3c(c2)C(=O)N([C@H](C)CO)C[C@H](C)[C@@H](CN(C)Cc2ccccn2)O3)cc1 | -3
CCC(=O)Nc1ccc2c(c1)OC[C@H](C)NC[C@H](C)[C@@H](OC)CN(C)C2=O | -6
CN1C(=O)c2cc(NC(=O)c3ccc(C(F)(F)F)cc3)ccc2OC[C@@H]2O[C@H](CC(=O)NCc3ccc4c(c3)OCO4)CC[C@@H]21 | 33*
C[C@H](CO)N1C[C@H](C)[C@H](CN(C)CC2CCOCC2)Oc2ncc(C#CCc3ccccc3)cc2C1=O | 2
C[C@@H]1CN([C@@H](C)CO)S(=O)(=O)c2ccc(-c3cccnc3)cc2O[C@@H]1CN(C)Cc1ccccn1 | 2
C[C@H]1CN([C@@H](C)CO)S(=O)(=O)c2ccc(C#Cc3ccccc3)cc2O[C@H]1CN(C)S(=O)(=O)c1ccccc1F | 4
CN1C(=O)c2cc(NS(=O)(=O)c3ccc(Cl)cc3)ccc2OC[C@H]2O[C@H](CC(=O)N3CCc4ccccc4C3)CC[C@@H]21 | 33*
C[C@@H]1CN([C@H](C)CO)C(=O)c2cc(-c3ccncc3)cnc2O[C@H]1CN(C)C(=O)C1CCOCC1 | 0
C[C@@H]1CN([C@H](C)CO)C(=O)c2cc(/C=C/c3ccccc3)cnc2O[C@H]1CN(C)Cc1cccc(C(=O)O)c1 | 0
C[C@H]1CN([C@@H](C)CO)S(=O)(=O)c2ccc(-c3ccc(F)cc3)cc2O[C@H]1CN(C)C(=O)C1CCOCC1 | -7
C[C@@H]1CN([C@H](C)CO)C(=O)c2cc(-c3ccc(F)cc3)cnc2O[C@H]1CN(C)C(=O)c1ccccn1 | 6
Cc1noc(C)c1NC(=O)N(C)C[C@@H]1Oc2ncc(C#Cc3ccc(F)cc3)cc2C(=O)N([C@H](C)CO)C[C@@H]1C | 6
C[C@@H]1CN([C@H](C)CO)S(=O)(=O)c2ccc(C#Cc3ccccn3)cc2O[C@H]1CN(C)Cc1ccc(F)cc1 | -1
CCC(=O)N(C)C[C@@H]1Oc2ncc(C#Cc3ccc(OC)cc3)cc2C(=O)N([C@@H](C)CO)C[C@@H]1C | 9
C[C@H]1CN([C@@H](C)CO)C(=O)c2cc(C#CCc3ccccc3)cnc2O[C@@H]1CN(C)CC1CCOCC1 | 5
C[C@@H]1CN([C@@H](C)CO)S(=O)(=O)c2ccc(-c3cccc(C#N)c3)cc2O[C@H]1CN(C)C(=O)Nc1ccccc1F | 1
C[C@@H]1CN([C@H](C)CO)C(=O)c2cc(C#Cc3ccccn3)cnc2O[C@@H]1CN(C)CC1CCOCC1 | -1
CO[C@@H]1CN(C)C(=O)c2cc(NC(=O)NC(C)C)ccc2OC[C@H](C)N(C(=O)NC(C)C)C[C@@H]1C | -3
N#CC1=C(N)Oc2c(ccc3cccnc23)C1c1ccccc1 (stereo not given) | 64*
CCCCCCCCCCn1c2c(c(=N)c3c1CCC3)CCC2 | 66*
C[C@H](CO)N1C[C@H](C)[C@H](CN(C)CC2CCOCC2)Oc2ncc(-c3cncnc3)cc2C1=O | -1
COc1ccccc1C#Cc1ccc2c(c1)O[C@H](CN(C)Cc1cccnc1)[C@@H](C)CN([C@@H](C)CO)S2(=O)=O | 40*
CCCC(=O)Nc1ccc2c(c1)OC[C@@H](C)N(C)C[C@H](C)[C@H](OC)CN(C)C2=O | 1
COc1cccc(Nc2nc(NCC3CCCO3)c3ccccc3n2)c1 (stereo not given) | 51*
C[C@@H]1CN([C@@H](C)CO)S(=O)(=O)c2ccc(C#Cc3ccccc3)cc2O[C@H]1CN(C)C(=O)Nc1ccccc1 | 0
SMILES | miR122 inh
COc1ccccc1C#Cc1ccc2c(c1)O[C@H](CN(C)Cc1ccncc1)[C@@H](C)CN([C@@H](C)CO)S2(=O)=O | -1
CN1C(=O)c2cc(NC(=O)Cc3cccs3)ccc2OC[C@@H]2O[C@H](CC(=O)NCC3CCCCC3)CC[C@@H]21 | -154
CN1C(=O)c2cc(NC(=O)c3ccc(C(F)(F)F)cc3)ccc2OC[C@@H]2O[C@H](CC(=O)NC3Cc4ccccc4C3)CC[C@H]21 | 37*
FC(F)(F)c1cc(CCN2CCNC[C@@H]2CC2CCCCC2)cc(C(F)(F)F)c1 | 38*
CCC(=O)N(C)C[C@H]1Oc2ncc(C#CC3(O)CCCC3)cc2C(=O)N([C@H](C)CO)C[C@H]1C | 3
Cc1ccc(-c2cnc3c(c2)C(=O)N([C@H](C)CO)C[C@@H](C)[C@@H](CN(C)C(=O)c2ccncc2)O3)cc1 | 3
Cc1cc(C)cc(NS(=O)(=O)c2ccc(NC(=S)NC(=O)c3cccs3)cc2)c1 | -133
COc1cccc(-c2cnc3c(c2)C(=O)N([C@H](C)CO)C[C@H](C)[C@H](CN(C)S(=O)(=O)c2ccc(F)cc2)O3)c1 | -16
COCC(=O)N(C)C[C@H]1Oc2cc(-c3ccccc3)ccc2S(=O)(=O)N([C@H](C)CO)C[C@@H]1C | -6
Cc1oc(-c2ccc(Cl)cc2)nc1CN1CCCC(C(=O)NCc2ccco2)C1 (stereo not given) | 39*
COc1ccccc1-c1ccc2c(c1)O[C@H](CN(C)C(=O)Nc1ccccc1)[C@@H](C)CN([C@@H](C)CO)S2(=O)=O | -32
CCC(=O)N1C[C@@H](C)[C@@H](OC)CN(C)C(=O)c2ccc(NS(C)(=O)=O)cc2OC[C@H]1C | -2
CCC(=O)N(C)C[C@H]1Oc2ncc(C#Cc3cccnc3)cc2C(=O)N([C@H](C)CO)C[C@@H]1C | 0
Cc1ccc(S(=O)(=O)N(C)C[C@@H]2Oc3ccc(NC(=O)Nc4ccc5c(c4)OCO5)cc3CC(=O)N([C@@H](C)CO)C[C@@H]2C)cc1 | -113
C[C@@H]1CN([C@H](C)CO)S(=O)(=O)c2ccc(C#CC3CC3)cc2O[C@H]1CN(C)C(=O)C1CC1 | -10
C[C@H]1CN([C@@H](C)CO)C(=O)c2cc(Br)cnc2O[C@@H]1CN(C)C(=O)c1cccnc1 | -1
COCC(=O)Nc1ccc2c(c1)C(=O)N(C)C[C@H](OC)[C@@H](C)CN(C(=O)COC)[C@@H](C)CO2 | 1
COc1ccc(OC)c(Nc2cc(C)nc3ccc(C)cc23)c1 | 32*
COc1cccc(-c2cnc3c(c2)C(=O)N([C@@H](C)CO)C[C@H](C)[C@@H](CN(C)CC2CCOCC2)O3)c1 | -1
C[C@@H]1CN([C@H](C)CO)C(=O)c2cc(-c3cccc(C#N)c3)cnc2O[C@@H]1CN(C)C(=O)C1CCCCC1 | 6
C[C@@H]1CN([C@@H](C)CO)S(=O)(=O)c2ccc(C#C[C@@H](C)O)cc2O[C@H]1CN(C)Cc1cccnc1 | 8
COc1ccc(C#Cc2ccc3c(c2)O[C@H](CN(C)C(=O)CN2CCOCC2)[C@H](C)CN([C@H](C)CO)S3(=O)=O)cc1 | 50*
C[C@H](CO)N1C[C@H](C)[C@H](CN(C)Cc2ccccn2)Oc2ncc(C#Cc3ccc(F)cc3)cc2C1=O | 9
COCC(=O)N(C)C[C@H]1Oc2cc(-c3cncnc3)ccc2S(=O)(=O)N([C@@H](C)CO)C[C@@H]1C | -3
COc1ccc(/C=C/C(=O)c2ccc[nH]2)c(OC)c1OC | 32*
SMILES | miR122 inh
COc1ccccc1S(=O)(=O)N(C)C[C@@H]1Oc2ncc(-c3ccc(C)cc3)cc2C(=O)N([C@H](C)CO)C[C@H]1C | 8
C[C@H](CO)N1C[C@H](C)[C@@H](CN(C)CC2CCOCC2)Oc2ncc(-c3cncnc3)cc2C1=O | 4
Cc1ccc(S(=O)(=O)N(C)C[C@@H]2Oc3cc(C#CC4CCCC4)ccc3S(=O)(=O)N([C@H](C)CO)C[C@@H]2C)cc1 | 3
CCCNC(=O)C[C@@H]1CC[C@@H]2[C@H](COc3ccc(NS(=O)(=O)c4ccccc4C)cc3C(=O)N2C)O1 | 67*
C[C@@H]1CN([C@H](C)CO)C(=O)Cc2cc(NC(=O)Nc3cccc4ccccc34)ccc2O[C@@H]1CN(C)C(=O)NC1CCCCC1 | -121
CCCN(C)C[C@H]1Oc2cc(Br)ccc2S(=O)(=O)N([C@H](C)CO)C[C@H]1C | -1
